Bioassay records: PubChem, National Center for Advancing Translational Sciences (NCATS)
Many of the other results were omitted from the sample, so hits are more common in it than they were.
VDR inhibitor = blocks the human vitamin D receptor. AID 504847. VDR-SRC2-3 peptide fluorescence polarization, 2 h. Potency, µM, hits mostly inhibitors. hit rate 0.93% among 400,000. P11473
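The screen uses fluorescence polarization to detect compounds that interfere with recruitment of the SRC2-3 coactivator peptide to VDR; plates are read after 2 h at room temperature.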
Sfp PPTase inh = inhibitors of Bacillus subtilis Sfp phosphopantetheinyl transferase. hit rate 3.5% among 310,000. Q9F4F7. AID 1490. Potency, µM, actives largely listed as inhibitors. Biochemical Sfp PPTase activity, qHTS;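 also: the enzyme is Sfp with the accession as filed and its product quenches rhodamine fluorescence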
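Compounds were incubated with enzyme (final 15 nM) for 15 min at room temperature before substrate addition started the reaction. Fluorescence at 525 nm excitation, 598 nm emission was recorded immediately and after 30 minutes.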
G9a inh = blocks human histone lysine methyltransferase G9a; Q96KQ7; G9a H3K9 monomethylation, AlphaScreen, 2 h; Potency, µM (highest dose often 102 µM), hits mostly inhibitors; hit rate 8.8% among 350,000; AID 504332; also: nearly all actives have a fitted effect of over 75% in size
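G9a (20 nM) preincubated 15 min RT with compounds, then 500 nM biotinylated H3K9 peptide and 20 uM SAM added; 2 h RT reaction. Monomethyl-H3K9 product detected by AlphaScreen with anti-H3K9me1 antibody, streptavidin donor and anti-rabbit IgG acceptor beads.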
GRP78 ERSR act = inducers of ER stress response in human glioma cells; U87-MG GRP78 promoter luciferase reporter, 16 h; Potency, µM, actives largely listed as activators; hit rate 0.02% among 420,000; AID 602332; also: series mostly up to about 76 µM; nearly all actives have a fitted effect of over 35% in size
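Stably transfected U87-MG glioma cells carrying a GRP78-based luciferase sensor; 16 h compound incubation. Luminescence end-point read 10 min after Bright-Glo addition at room temperature.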
ALOX12 inh = ALOX12 (human) lipoxygenase inhibition. P18054. purified 12hLO, xylenol orange hydroperoxide absorbance. Potency, µM (titrated, usually from 108 µM), hits mostly inhibitors. hit rate 1.1% among 580,000
Target sequence (P18054 whole entry, looked up): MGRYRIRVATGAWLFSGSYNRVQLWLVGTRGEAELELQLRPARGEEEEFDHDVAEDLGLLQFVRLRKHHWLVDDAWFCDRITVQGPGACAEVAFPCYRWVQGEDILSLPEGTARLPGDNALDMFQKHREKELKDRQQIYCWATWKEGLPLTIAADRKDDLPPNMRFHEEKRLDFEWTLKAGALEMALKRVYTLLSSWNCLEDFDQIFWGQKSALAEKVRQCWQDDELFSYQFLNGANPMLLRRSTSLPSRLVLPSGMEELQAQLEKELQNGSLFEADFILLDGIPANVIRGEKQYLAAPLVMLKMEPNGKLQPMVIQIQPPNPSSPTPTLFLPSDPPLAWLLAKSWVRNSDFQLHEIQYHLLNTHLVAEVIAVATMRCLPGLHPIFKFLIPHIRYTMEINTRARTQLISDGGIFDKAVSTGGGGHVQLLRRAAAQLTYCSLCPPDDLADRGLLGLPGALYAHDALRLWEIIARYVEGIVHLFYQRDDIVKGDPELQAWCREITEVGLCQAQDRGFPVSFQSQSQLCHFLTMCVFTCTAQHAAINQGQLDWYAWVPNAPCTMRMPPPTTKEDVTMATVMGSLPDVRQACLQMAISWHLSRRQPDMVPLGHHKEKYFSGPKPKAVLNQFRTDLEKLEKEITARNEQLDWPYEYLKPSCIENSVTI
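Purified human 12hLO at 150 nM in 25 mM Hepes, 0.01% Triton X-100, pH 7.0, preincubated 15 min at room temperature with compound. Reaction started with 40 uM arachidonic acid, 30 min at room temperature. Hydroperoxide measured by Fe-xylenol orange, 573/405 nm absorbance ratio.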
A number is an active result; i = inactive; ? = inconclusive; nt = not tested or not shown; ! = not active in a repeat; [ ] = remark or other dose. Calls follow the shape of the dose curve; as a rule, active = well fitted curve in the direction sought with a large enough effect; inconclusive = small, poorly fitted or top-dose-only effect, or another doubt; inactive = no such curve, though single readings can be large; an effect the other way counts as inactive or inconclusive.

SMILES	VDR inhibitor	Sfp PPTase inh	G9a inh	GRP78 ERSR act	ALOX12 inh
Cc1oc(-c2nc(C#N)c(NC(C)C)o2)cc1S(=O)(=O)N(C)Cc1ccccc1	nt	nt	nt	nt	i
CCN(CC)S(=O)(=O)c1ccc2c(c1)N(CC(=O)Nc1cccc(C)c1C)C(=O)C1CCCN21 (stereo not drawn)	i	nt	i	i	i
CCN(CC)CC(O)COc1ccc2c(c1)c(C(C)=O)c(C)n2CC (stereo not drawn)	nt	nt	nt	nt	i
COC(=O)c1cc(-c2ccccc2OC)nc2ccccc12	nt	nt	nt	nt	i
COc1ccc(OCc2ccc(-c3nc(C#N)c(NCc4cccnc4)o3)o2)cc1	i	nt	13µM	i	i
COCCCNC(=O)C(NC(=O)c1ccccc1)C1CCN(C(=O)c2ccc(Cl)cc2)CC1 (stereo not drawn)	nt	nt	nt	nt	i
Cc1ccc(NC(=O)Cn2c(O)c(N=NS(=O)(=O)c3ccc(C)cc3)c3ccccc32)cc1	?	i	2.5µM	i	14µM
CC(=O)Nc1ccc(-c2csc(NCc3ccco3)n2)cc1	i	i	10µM	i	?
CCc1nc2c(OCc3ccc(Cl)cc3)cccn2c1N(C=O)Cc1ccccc1	nt	nt	nt	i	?
N#CC(C#N)=C1C=CC=CN1/C(=C\c1ccccc1Cl)C(=O)c1ccccc1	?	?	14.1µM	i	i
C=CCn1c(=N)n(CC(=O)c2ccc(Cl)cc2)c2ccccc21	i	i	i	i	i
C[N+](C)(CCCCCCCCCC[N+](C)(C)C1CCCCC1)C1CCCCC1	nt	nt	nt	nt	16µM
COc1ccc(CCn2c(-c3ccc(C(C)(C)C)cc3)n[nH]c2=S)cc1OC	i	i	?	i	?
O=C(/C=C/C=C/c1ccccc1)c1ccco1	?	?	50.1µM	i	?
Cc1cccc(C(=O)OCc2cc(=O)oc3c(C)c(C)ccc23)c1O	i	i	40µM	i	nt
Cc1cccc(NCc2ccc(O)c3ncccc23)c1	i	i	nt	i	?
COc1ccc(NC(=O)CSc2nccn2Cc2ccccc2)c(OC)c1	i	i	45µM	i	i
CC1(C)Cc2c(sc3ncn4c(=S)[nH]nc4c23)CO1	?	44.7µM	3.16µM	i	?
Cc1sc(NC(=O)CCS(=O)(=O)c2ccccc2)c(C#N)c1C	89.1µM	nt	?	i	?
C[C@@H](O)[C@@H]1NC(=O)c2cc([N+](=O)[O-])cc(I)c2NCC[C@@H](C(N)=O)NC(=O)CNC1=O	i	i	50µM	i	?
O=C(CSC1CCCCC1)N1CCN(c2ccccc2)CC1	i	i	?	i	?
CN(C)c1ccc(C(CNC(=O)c2ccc(C(C)(C)C)cc2)N2CCOCC2)cc1 (stereo not drawn)	i	nt	11µM	i	?
Nn1cnnc1N/N=C/c1ccc(Cl)cc1Cl	i	56.2µM	i	i	?
CCOC(=O)C1CCN(C(=O)Cn2ncc3c4ccccc4n(Cc4ccccc4)c3c2=O)CC1	i	nt	i	32µM	i
O=C(C1=C(O)C(=O)N(CCCN2CCOCC2)C1c1ccccn1)c1cc2ccccc2o1 (stereo not drawn)	i	i	40µM	i	?
SMILES	VDR inhibitor	Sfp PPTase inh	G9a inh	GRP78 ERSR act	ALOX12 inh
O=C(NCCN1CCOCC1)c1nn2c(C(F)(F)F)cc(-c3ccco3)nc2c1Br	nt	nt	nt	nt	i
CC(C)(CO)NC(=O)c1nc(-c2ccc(COc3ccc4c(c3)OCO4)cc2)no1	nt	nt	nt	nt	i
Cc1ccc2cc(C#N)c(N3CCCN(C(=O)C4CCCO4)CC3)nc2c1C (stereo not drawn)	i	i	i	i	i
Cn1c(=O)c2[nH]c(CN3CCN(C(=O)c4ccco4)CC3)nc2n(C)c1=O	nt	nt	nt	nt	i
CCc1ccccc1OCC(=O)Nc1ccc(N2CCCC2)cc1C	i	nt	3.2µM	i	nt
C[C@@H]1O[C@@H](Oc2c(-c3cc(O)c(O)c(O)c3)oc3cc(O)cc(O)c3c2=O)[C@H](O)[C@H](O)[C@H]1O	i	31.6µM!	44.7µM	i	?
S=C1NCN(Cc2ccco2)CN1CCc1ccccc1	i	i	?	i	i
O=C(NCCc1c[nH]c2ccccc12)c1c(OCC2CC2)cc(=O)n2c1CCOCC2	nt	nt	nt	nt	i
O=C(O)c1ccc(/C=C/C(=O)c2ccco2)cc1	nt	nt	nt	nt	i
Cn1nnc2c[n+](CC(=O)c3ccc4ccccc4c3)cc(Br)c21	i	i	56µM	i	i
COc1ccc(C(NC(=O)c2cc(OC)ccc2OC)c2ccccc2)cc1 (stereo not drawn)	i	i	i	i	?
COc1ccc(C(=O)NCC(c2ccc3c(c2)OCO3)N2CCN(c3ccc(OC)cc3)CC2)cc1 (stereo not drawn)	i	nt	6.3µM	i	i
CN1CCN(c2ccc3c(c2)C2CC3CCN2C(=O)OCc2ccccc2)CC1 (stereo not drawn)	i	nt	nt	i	?
COc1cc(/C=C/c2ccc(O)cc2)cc(OC)c1	i	56.2µM	i	i	?
CCc1cccc(OCC(=O)N(C)CC(=O)Nc2cccc(F)c2)c1	i	nt	50.1µM	i	i
CCn1c(-c2ccc(Cl)cc2)n[nH]c1=S	i	i	1.26µM	i	?
O=C(Cn1c(NCCCO)nc2ccccc21)c1ccc(Cl)cc1	i	i	nt	i	?
COc1ccc(C(C)=O)c(OC(=O)c2cc(F)c(F)cc2Cl)c1	nt	nt	nt	nt	i
CN(CC(=O)NC(=O)NCC(F)(F)F)c1ccccc1	nt	nt	nt	nt	i
Cc1cccc2c1OC(=O)CC2c1ccccc1 (stereo not drawn)	nt	nt	nt	nt	i
Cc1ccccc1CN1C(=O)c2ccccc2Sc2ccc(C(=O)NCCN3CCOCC3)cc21	i	i	i	i	?
O=C(Nc1cccnc1)Nc1cccc(F)c1	i	i	i	i	i
CC(C)Cc1ccc(C(C)NC(C)C(=O)NC(N)=O)cc1 (stereo not drawn)	nt	nt	nt	nt	i
COC(=O)C1=C(NC(=O)C2CCCCC2)CCS1	i	i	1.78µM	i	i
CC(NC(=O)CSc1nc(CN2CCOCC2)nc2ccccc12)c1cccc2ccccc12 (stereo not drawn)	nt	nt	nt	nt	i
SMILES	VDR inhibitor	Sfp PPTase inh	G9a inh	GRP78 ERSR act	ALOX12 inh
CC(C)CNC(=O)C(Cc1ccccc1)NC(=O)C(c1ccccc1)c1ccccc1 (stereo not drawn)	nt	nt	nt	nt	i
Cc1oc(=O)c(NC(=O)c2ccccc2)cc1C(=O)c1ccccc1	18µM	16µM	nt	?	?
O=C(O)C12CC3CC(C1)CC(n1ncc(NCc4ccco4)c(Cl)c1=O)(C3)C2	i	35µM	79µM	i	i
COC(=O)c1cccc(CN2C(=O)SC(Nc3ccccc3)C2=O)c1 (stereo not drawn)	i	i	79.4µM	i	i
CCOC(=O)c1[nH]cnc1C(=O)Nc1ccc([N+](=O)[O-])cc1	i	i	79.4µM	i	i
Cc1cccc2cc(CN(Cc3ccco3)C(=O)c3cccs3)c(=O)[nH]c12	i	i	i[12.7 µM]	i	i
CCc1ccc(C(=O)/C=C/c2ccc([N+](=O)[O-])cc2)cc1	nt	nt	nt	nt	i
COc1ccc(-c2nc(C#N)c(N3CCN(C(=O)c4cccs4)CC3)o2)cc1OC	nt	nt	nt	nt	i
Nc1c(C(=O)Nc2ccc(F)cc2)sc(=S)n1-c1ccccc1F	?	32µM	7.9µM	i	?
O=C(O)c1csc(-c2cccc(Cl)c2)n1	i	i	40µM	i	i
